DT40 TDP1 no CPT – qHTS for Inhibitors of human tyrosyl-DNA phosphodiesterase 1 (TDP1): qHTS in cells in absence of CPT | AID 686978, 2013 | 420,000 tested, 15% active | Potency, µM (titrated, usually from 46.2 µM), usual class: inhibitors | DT40 Tdp1-/- hTDP1 cells, no CPT, ATP luminescence, 48 h; note: nearly all actives have a fitted effect of over 55% in size
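Readout: luminescence from CellTiter-Glo after 30 min in the dark at RT. Cells: DT40 Tdp1-/- with stable hTDP1, 400/well. Exposure: compounds alone, ≥48 hr, 37 °C.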
VP16 counter – counter-screen for ROR gamma inhibitors: Gal4-VP16 reporter; Drosophila S2 Gal4-VP16 UAS-luciferase, luminescence, 20 h; Potency, µM (titrated, usually from 53.6 µM), hits mostly inhibitors; 310,000 tested, 3.5% active;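 note: Gal4-VP16 expression switched on by copper sulfate through the metallothionein promoter; nearly all actives have a fitted effect of over 50% in size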
TDP1 inh – inhibitors of human tyrosyl-DNA phosphodiesterase TDP1; Q9NUW8; recombinant TDP1, AlphaScreen DNA substrate cleavage; Potency, µM (top dose mostly 130 µM), hits mostly inhibitors; 350,000 tested, 0.28% active; AID 485290; note: nearly all actives have a fitted effect of over 40% in size
Target sequence (Q9NUW8 whole entry, looked up): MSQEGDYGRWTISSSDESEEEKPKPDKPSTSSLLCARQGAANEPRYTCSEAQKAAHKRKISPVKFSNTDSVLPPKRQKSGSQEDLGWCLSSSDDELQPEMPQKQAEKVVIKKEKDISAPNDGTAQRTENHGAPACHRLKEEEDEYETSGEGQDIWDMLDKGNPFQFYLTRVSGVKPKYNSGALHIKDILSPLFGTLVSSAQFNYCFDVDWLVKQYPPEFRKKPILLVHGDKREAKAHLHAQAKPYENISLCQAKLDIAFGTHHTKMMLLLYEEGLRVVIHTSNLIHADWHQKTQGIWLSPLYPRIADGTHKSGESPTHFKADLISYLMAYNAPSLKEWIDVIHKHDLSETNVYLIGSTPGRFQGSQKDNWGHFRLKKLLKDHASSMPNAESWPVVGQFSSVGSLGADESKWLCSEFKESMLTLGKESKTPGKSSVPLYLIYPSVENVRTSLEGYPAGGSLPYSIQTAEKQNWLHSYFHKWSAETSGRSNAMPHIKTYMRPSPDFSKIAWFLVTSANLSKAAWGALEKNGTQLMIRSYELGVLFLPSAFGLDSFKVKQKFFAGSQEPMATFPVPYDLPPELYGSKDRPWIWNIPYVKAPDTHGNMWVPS
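Compounds were preincubated with Tdp1 (1 nM final) for 15 min at room temperature before substrate (15 nM final) started a 5 min reaction; beads (10 ug/ml final) were then added for 10 min before AlphaScreen detection.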
TDP1 cell CPT – DT40-hTDP1 cell growth loss with CPT; AID 686979; 420,000 tested, 12% active; Potency, µM (highest dose often 46.2 µM), hits mostly inhibitors; chicken DT40 Tdp1-/-;hTDP1 cells + 20 nM CPT, ATP luminescence, 48 h; note: nearly all actives have a fitted effect of over 55% in size
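Chicken DT40 Tdp1-/- cells complemented with human TDP1, 400 cells/well, exposed to compounds plus 20 nM camptothecin for at least 48 h at 37 C; viability read as ATP content by CellTiter-Glo luminescence.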
RORgamma inh – blocks mouse ROR gamma transcriptional activity | P51450 | Drosophila S2 Gal4-RORgamma UAS-luciferase reporter, 20 h | Potency, µM (doses to about 53.6 µM), most hits filed as inhibitors | 310,000 tested, 5.4% active | AID 2551; note: nearly all actives have a fitted effect of over 60% in size
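Luminescence from a UAS-regulated Photinus luciferase reporter in stably transfected Drosophila Schneider cells is measured; decreased signal marks ROR gamma inhibition. Fusion expression is induced by 700 uM copper sulfate for 20 hr.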
Numbers stand for hits; 0 = inactive; ? = inconclusive; - = not tested or not shown; [ ] = dose if it differs, or a comment. Hits are enriched below; roughly 19% of the tested compounds scored in any of these assays. Calls come from the whole dose curve; as a rule, active = well fitted curve in the direction sought with a large enough effect; inconclusive = small, poorly fitted or top-dose-only effect, or another doubt; inactive = no such curve, though single readings can be large; an effect the other way counts as inactive or inconclusive.

SMILES | DT40 TDP1 no CPT | VP16 counter | TDP1 inh | TDP1 cell CPT | RORgamma inh
CCc1ccc(NC(=O)CSC2=Nc3ccccc3C3=NC(CC(=O)NCc4cccs4)C(=O)N23)cc1 (stereo not given) | 4.6µM | - | 0 | 7.3µM | -
CCCCNc1c(-c2cccc(-c3ccc(OC)cc3)c2)nc2ccc(C)cn12 | 18.4µM | - | 0 | 23.1µM | -
O=C1c2ccccc2C(=O)N1CC1=NCCc2ccccc21 | 0 | 0 | 0 | 0 | 0
N#Cc1ccc(CN2CCN(CC(=O)NCCc3ccc(Cl)cc3Cl)CC2)cc1 | 21µM | 0 | - | 21µM | 0
CN(C)S(=O)(=O)c1ccc(C(=O)Nc2ccnn2C2CCCCC2)cc1 | 16.4µM | 0 | 0 | ? | 0
O=C(CSCc1ccco1)Nc1cc(C(F)(F)F)ccc1N1CCOCC1 | ? | 0 | 0 | ? | 0[10 µM]
CCOc1ccc(S(=O)(=O)N2CCC(c3ccncc3)CC2)cc1 | ? | - | 0 | 12µM | -
COc1ccc(N2C(=O)CC(N3CCN(c4ccccc4)CC3)C2=O)cc1 (stereo not given) | 0 | 0 | - | 0 | 0
CC1=C(C(=O)N2CCCCCC2)CC(CC(=O)NCCc2ccccn2)C(=O)N1Cc1ccc(C(C)(C)C)cc1 (stereo not given) | 16.4µM | - | - | 18.4µM | -
CC(C)(C)Nc1nc2nonc2nc1NC(C)(C)C | ? | 0 | 0 | 16µM | 0
Fc1ccc(NC(=S)Nc2cccnc2)c(Cl)c1 | 0 | 0 | 0 | 0 | 0
CCOC(=O)c1c(NC(=O)CSc2cn(CCNC(=O)c3ccccc3OC)c3ccccc23)sc2c1CCCC2 | 23µM | - | 0 | ? | -
Cn1c(/C=C/c2cccc([N+](=O)[O-])c2)c([N+](=O)[O-])c(=O)n(C)c1=O | 15µM | ? | - | ? | 16µM
O=C(CNC(=O)c1ccccc1F)Nc1ccc2c(c1)CCC2 | 0 | - | 0 | 0 | -
CCN1CCN(Cc2cccc(Oc3ccc(Cl)cc3)c2)CC1 | 16µM | 0 | 0 | ? | ?
O=C(/C=C/c1ccc(O)c(O)c1)OCCc1ccccc1 | 1µM | 10µM | 0 | 1.5µM | ?
Cc1ccc(C(=O)NCCN2C3=NC[C@H](C)N3C[C@H]2Cc2ccc(O)cc2)cc1Br | 21µM | 0 | 0 | 21µM | 0
CCCN1CCN(C(=O)CCn2c(=O)c3cccn3c3cccnc32)CC1 | 0 | 0 | 0 | 0 | 0
CCc1ccccc1NC(=S)NCC1CCN(c2ccc(OC)cc2)C1 (stereo not given) | 20.6µM | 10µM | 0 | ? | 2.51µM
COc1ccc(-c2cc(=O)c3c(O)cc(O)c(-c4cc(-c5cc(=O)c6c(O)cc(OC)cc6o5)ccc4OC)c3o2)cc1 | - | 0 | 0 | - | 0
OCCN1CCN(CCCc2c3c(cc4c2CCC4)CCC3)CC1 | 0 | 0 | 0 | ? | 0
CCN1CCN(CCCNC(=O)c2ccc3c(c2)NC(=O)/C(=C\c2cccc(C)c2)S3)CC1 | ? | ? | 0 | 16µM | ?
CC(C)(C)c1ccc(S(=O)(=O)/C=C/C#N)cc1 | 0.56µM | - | 0 | 0.79µM | -
COc1ccc(C(=O)N/N=C/c2ccc(OC)c(COc3ccc(F)cc3)c2)cc1 | ? | 0 | 0 | ? | 0
COc1cc(-c2c(NC(=O)c3ccco3)oc3ccc(Cl)cc3c2=O)cc(OC)c1OC | 0 | - | - | ? | -
SMILES | DT40 TDP1 no CPT | VP16 counter | TDP1 inh | TDP1 cell CPT | RORgamma inh
CC(C)(C)OC(=O)CNC(=O)c1[nH]cnc1C(=O)NC(c1ccccc1)c1ccccc1 | ? | ? | - | 23µM | 6.3µM
Cc1ccc(NS(=O)(=O)c2cccc(C(=O)NCC(c3ccco3)N3CCCCC3)c2)cc1 (stereo not given) | ? | - | 0 | 26µM | -
CCOC(=O)c1ccc(NC(=S)NC(=O)c2cncc(Br)c2)cc1 | 0 | ? | - | 0 | 2.2µM
NC(=O)c1c(NC(=O)Cn2cc([N+](=O)[O-])cn2)sc2c1CCCC2 | ? | 0 | 0 | ? | ?
CCOC(=O)COc1ccc2c(C#N)c3ccccn3c2c1 | 0 | 0[10 µM] | 0 | 0 | 0
CC1Cc2ccccc2N1C(=O)Cn1cc([N+](=O)[O-])ccc1=O (stereo not given) | 0 | - | 0 | 0 | -
COC(=O)CN1C(C)=Nc2ccc(C)cc2C1c1ccccc1 (stereo not given) | 0 | 0 | 0 | 0 | 0
O=c1n(Cc2cccc(F)c2)c2ccccc2c2nc(-c3ccccc3)nn12 | 18.4µM | - | 0 | ? | -
CC(=O)[C@H]1CCC2C3CC=C4C[C@@H](OS(=O)(=O)O)CC[C@]4(C)C3CC[C@@]21C (stereo not given in full) | - | - | 0 | - | -
NC(c1ccccc1)c1csc(Nc2ccc(S(N)(=O)=O)cc2)n1 (stereo not given) | 0 | - | - | 0 | -
Cc1ccc2oc(C(=O)Nc3ccc(S(=O)(=O)N4CCCC(C)C4)cc3)cc(=O)c2c1 (stereo not given) | 8.2µM | - | 0 | 16µM | -
O=C(CN1CCCN(Cc2ccc(F)cc2)S1(=O)=O)Nc1ccc2c(c1)OCCO2 | 0 | - | 0 | 0 | -
CC(C)c1ccc(NC(=O)COC(=O)[C@H](CCC(N)=O)NC(=O)c2ccc(F)cc2)cc1 | 0 | 0 | 0 | 0 | 0
CC(C)CN1C=C2C(=O)C(C)(OC(=O)CCc3ccccc3)C(=O)C=C2C=C1c1ccc(C#N)cc1 (stereo not given) | 18µM | 0 | 0[21 µM] | 21µM | 0
Cc1ccc(-c2nc3c4ccccc4ccn3c2Cc2ccsc2)cc1 | ? | - | - | 16.4µM | -
COCCN1C=C2C(=O)C(C)(OC(=O)CCc3ccccc3)C(=O)C=C2C=C1c1ccc(C#N)cc1 (stereo not given) | 0 | 0 | 0[21 µM] | ? | 0
Cc1cccc(OC(C)C(=O)Nc2cc(S(=O)(=O)N3CCCCC3)ccc2C)c1 (stereo not given) | ? | - | 0 | ? | -
O=C(NC(=S)Nc1cccc2[nH]ncc12)c1ccccc1 | 0 | 0 | 0 | 0 | 0
CCN(CC)C(=O)CSc1nnc(-c2ccccn2)n1-c1ccccc1OC | 0 | 0 | - | 0 | 0
C/C(=N\N1CCN(C2c3ccccc3-c3ccccc32)CC1)c1ccncc1 | 16µM | 0 | 0 | 16µM | 0
O=C(NC(=S)N(CCCCO)C1CCCCC1)c1sc2ccccc2c1Cl | 16µM | 0.89µM | 0 | 16µM | 0.1µM
Nc1nc(N)c2c(Oc3ccc(F)cc3)cccc2n1 | 1.8µM | - | - | 13µM | -
Nc1c(-c2nc(-c3ccc4c(c3)OCO4)cs2)c2ccccn2c1C(=O)c1ccccc1 | ? | - | 0 | 0 | -
COc1ccc(CCNCc2c(OC)ccc3ccccc23)cc1OC | ? | 0 | - | 16µM | 0
Oc1c(C(c2ccccc2F)N2CCCC2)sc2nc(-c3ccco3)nn12 (stereo not given) | 0 | - | 0 | 0 | -
SMILES | DT40 TDP1 no CPT | VP16 counter | TDP1 inh | TDP1 cell CPT | RORgamma inh
CC(NC(=O)C1CCN(S(=O)(=O)c2ccc(F)cc2)CC1)c1ccccc1 (stereo not given) | 0 | - | - | ? | -
COc1ccc(CC(=O)Nc2cccc(C)n2)cc1OC | ? | 0 | 0 | 0 | ?
COc1ccccc1CN1CC(C(=O)NCc2cnn(C)c2)CCC1=O (stereo not given) | 0 | 0 | 0 | 0 | 0
C[C@H](CO)N1C[C@H](C)[C@@H](CN(C)Cc2ccc3c(c2)OCO3)Oc2cc(Br)ccc2S1(=O)=O | 7.3µM | - | - | 21µM | -
Cc1ccc(Cn2ccn(Cc3cccc(C(F)(F)F)c3)c(=O)c2=O)cc1 | 0 | - | 0 | 0 | -
Cc1cc(C(=O)COc2ccc(C#N)cc2)c(C)n1C1CC1 | 18µM | - | - | ? | -
CCN1CCN(CC(=O)Nc2sc3c(c2C#N)CCC(C)C3)CC1 (stereo not given) | 18µM | 0 | 0 | ? | ?
CN(C)C1=NCCN1CCCC1CCCC1 | 12µM | - | 0 | ? | -

Screening data (PubChem BioAssay)
